# Results: PubChem BioAssay
# Activity calls are given as the source filed them.
# Tests used:
# Albumin (Bos taurus) = Albumin (Bos taurus) (UniProt P02769); experiment: compounds binding labelled BSA control protein – biochemical, small-molecule microarray, Alexa647 label, 635/667 nm fluorescence, artefact control for SMM control protein annotation, profiling panel (AID 1118); conditions: BSA-A647 binding, fluorescence 635 nm, higher = more signal;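 note: score merges 667 nm emission intensity and signal-to-noise per printed compound spot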
# [1] = probe aXIP binding to arrayed compounds – biochemical, NeuroSMM set, 635/667 nm fluorescence, primary screen (AID 1119); conditions: small-molecule microarray, higher = more signal, called active from +8 up or from −8 down;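 note: probe is the protein aXip251-270 applied at 1 µg/mL to compound-printed slides; binding of probe to printed compounds measured as 667 nm fluorescence plus signal to noise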
# [2] = probe aNOTCH3 binding on compound microarray – biochemical, small-molecule microarray, 635/667 nm fluorescence, primary screen (AID 1120); conditions: higher = more signal;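 note: probe is a biotin-tagged antibody raised against NOTCH3 rather than NOTCH3 protein; score merges spot fluorescence near 667 nm with spot signal to noise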
# [3] = probe aNOTCH2 binding on compound microarray – biochemical, small-molecule microarray, 635/667 nm fluorescence, primary screen (AID 1121); conditions: higher = more signal;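 note: score merges feature fluorescence read at 667 nm with its signal to noise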
# [4] = molecular target: Carbonic anhydrase 2 (Homo sapiens) (UniProt P00918); experiment: compounds binding carbonic anhydrase 2 – biochemical, small-molecule microarray, Alexa647-labelled CAII, profiling panel (AID 1122); conditions: CAII-A647 binding fluorescence, higher = more signal
# [5] = COS7 lysate on small-molecule microarray, probe aHis, 635 nm (AID 1123); conditions: COS7 cell lysate, fluorescence, higher = more signal;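 note: z-score combines 667nm fluorescence intensity with signal-to-noise per printed compound spot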
# [6] = probe aLAP1 signal on lysate-treated microarray – cell lysate, small-molecule microarray, COS7 lysate, primary screen (AID 1124); conditions: probe aLAP1, fluorescence, higher = more signal;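 note: lysate comes from COS7 cells expressing LAP1 and is applied at 0.3 µg/mL; score merges spot fluorescence near 667 nm with signal-to-noise over triplicate slides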
# Sam68 (KHDRBS1) = experiment: compounds binding KHDRBS1 protein – biochemical, small-molecule microarray, 635 nm fluorescence, primary screen (AID 1125); conditions: higher = more signal;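 note: score merges 667 nm channel intensity with signal to noise over triplicate slides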
# [7] = test system: Chordin-like protein 2 (CHRDL2); experiment: compounds binding chordin-like 2 – biochemical, small-molecule microarray, 635 nm fluorescence, primary screen (AID 1126); conditions: fluorescence 635 nm, higher = more signal;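 note: printed compound slides probed with Chrdl2 protein at 4 µg/mL for 1 h at 4 C; score merges 667 nm emission intensity with signal to noise over three replicate slides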
# [8] = molecular target: Concanavalin-A (Canavalia ensiformis) (UniProt P02866); experiment: compounds binding concanavalin A lectin – biochemical, small-molecule microarray, Alexa647 label, 635 nm, artefact control for SMM control protein annotation, primary screen (AID 1127); conditions: ConA-A647 binding fluorescence, higher = more signal;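 note: z combines 667 nm emission intensity with signal-to-noise across three replicate slides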
# [9] = compounds binding Alexa647 anti-His antibody – biochemical, small-molecule microarray, 635 nm fluorescence, artefact control for SMM control protein annotation, primary screen (AID 1128); conditions: higher = more signal;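 note: score merges feature fluorescence with signal-to-noise for each printed compound spot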
# [10] = test system: Human papillomavirus type 1a E7 protein (residues 1-88); experiment: HPV1a E7 small-molecule binders, primary screen, biochemical, small-molecule microarray, residues 1-88, 635 nm (AID 1129); conditions: small-molecule microarray binding, fluorescence 635 nm; higher = more signal
# [11] = molecular target: Focal adhesion kinase 1 (Homo sapiens) (UniProt Q05397); experiment: PTK2 protein binding on printed compound slides – biochemical, small-molecule microarray, 635/667 nm fluorescence, BSA, DTT, primary screen (AID 1130); conditions: 635 nm fluorescence, higher = more signal;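 note: composite of spot emission at 667 nm and signal to noise over triplicate slides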
# [12] = test system: Fibrinogen (Alexa647-labelled); experiment: Alexa647-fibrinogen binding to printed small molecules – biochemical, small-molecule microarray, 635/667 nm fluorescence, artefact control for SMM control-protein annotation, profiling panel (AID 1131); conditions: fibrinogen-A647 binding fluorescence, higher = more signal;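 note: z-score merges 667 nm fluorescence with per-spot signal-to-noise over triplicate slides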
# [13] = molecular target: Follistatin (Homo sapiens) (UniProt P19883); experiment: FST protein binding to printed compounds – biochemical, small-molecule microarray, 635/667 nm fluorescence, primary screen (AID 1132); conditions: 635 nm fluorescence, higher = more signal
# [14] = molecular target: Fibroblast growth factor 2 (Homo sapiens) (UniProt P09038); experiment: basic fibroblast growth factor binding to printed compounds – biochemical, small-molecule microarray, 635/667 nm fluorescence, primary screen (AID 1133); conditions: FGF2, fluorescence 635/667, higher = more signal
# [15] = JC-1 mitochondrial potential readout, lung cancer cells – cell-based, A549, JC-1 fluorescence, basal, 24 h, 100 nL, profiling panel (AID 1138); conditions: higher = more signal;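 note: A549 lung adenocarcinoma cells under basal conditions with no added stimulus; test concentration not given here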
# Lefty1 = Lefty1 protein binding to printed compounds – biochemical, small-molecule microarray, 635/667 nm fluorescence, primary screen (AID 1139); conditions: fluorescence 635/667, higher = more signal
# [16] = test system: wheat germ agglutinin (Triticum aestivum), Alexa647-labelled; experiment: Alexa647-WGA lectin binding to printed small molecules – biochemical, small-molecule microarray, 635/667 nm fluorescence, artefact control for SMM control-protein annotation, profiling panel (AID 1140); conditions: WGA-A647 binding, 635 nm fluorescence, higher = more signal;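 note: score merges 667 nm feature emission with signal to noise over triplicate slides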
# [17] = molecular target: Luciferin 4-monooxygenase (Photinus pyralis) (UniProt P08659); experiment: inhibition of purified Photinus pyralis luciferase – biochemical, luminescence, purified enzyme, 2006 set, primary screen (AID 1141); conditions: purified firefly luciferase, SteadyGlo luminescence, 30 min; higher = more signal, called active from +8 up or from −8 down;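 note: cell-free assay with purified firefly luciferase at 100 ng per well in PBS; test concentration not given here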
# Sequence of Luciferin 4-monooxygenase (Photinus pyralis) (P08659 whole entry, looked up): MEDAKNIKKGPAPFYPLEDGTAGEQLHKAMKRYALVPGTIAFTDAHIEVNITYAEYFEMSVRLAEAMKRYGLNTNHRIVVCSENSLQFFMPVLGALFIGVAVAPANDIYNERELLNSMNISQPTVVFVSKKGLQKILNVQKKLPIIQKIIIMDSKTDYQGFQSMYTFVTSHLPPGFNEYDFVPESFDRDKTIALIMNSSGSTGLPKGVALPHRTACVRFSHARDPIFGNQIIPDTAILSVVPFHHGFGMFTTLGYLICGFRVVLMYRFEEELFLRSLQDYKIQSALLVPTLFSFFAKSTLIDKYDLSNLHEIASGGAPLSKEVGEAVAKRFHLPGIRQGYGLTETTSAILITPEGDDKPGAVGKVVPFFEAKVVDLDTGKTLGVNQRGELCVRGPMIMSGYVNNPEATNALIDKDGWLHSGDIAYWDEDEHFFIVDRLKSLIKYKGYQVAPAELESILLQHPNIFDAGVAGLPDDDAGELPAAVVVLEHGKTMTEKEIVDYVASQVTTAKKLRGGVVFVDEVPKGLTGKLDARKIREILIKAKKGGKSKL
# Sequence of Follistatin (Homo sapiens) (P19883 whole entry, looked up): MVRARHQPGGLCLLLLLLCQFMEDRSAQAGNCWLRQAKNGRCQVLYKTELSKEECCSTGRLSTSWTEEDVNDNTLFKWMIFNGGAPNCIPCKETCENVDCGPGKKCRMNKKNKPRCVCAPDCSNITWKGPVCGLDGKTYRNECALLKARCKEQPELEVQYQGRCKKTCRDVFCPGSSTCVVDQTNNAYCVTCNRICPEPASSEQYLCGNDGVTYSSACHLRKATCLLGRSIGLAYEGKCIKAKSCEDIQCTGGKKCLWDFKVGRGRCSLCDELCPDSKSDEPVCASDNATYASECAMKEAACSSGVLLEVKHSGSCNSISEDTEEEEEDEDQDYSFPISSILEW
# Sequence of Fibroblast growth factor 2 (Homo sapiens) (P09038 whole entry, looked up): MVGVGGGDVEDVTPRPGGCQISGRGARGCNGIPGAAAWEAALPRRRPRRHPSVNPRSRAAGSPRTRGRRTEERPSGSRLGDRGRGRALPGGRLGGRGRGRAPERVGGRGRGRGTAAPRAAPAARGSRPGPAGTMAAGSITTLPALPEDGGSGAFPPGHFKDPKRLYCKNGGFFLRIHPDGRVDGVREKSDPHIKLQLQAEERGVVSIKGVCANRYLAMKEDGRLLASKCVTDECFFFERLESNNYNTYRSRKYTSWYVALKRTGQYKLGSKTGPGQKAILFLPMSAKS
# Sequence of Albumin (Bos taurus) (P02769 whole entry, looked up): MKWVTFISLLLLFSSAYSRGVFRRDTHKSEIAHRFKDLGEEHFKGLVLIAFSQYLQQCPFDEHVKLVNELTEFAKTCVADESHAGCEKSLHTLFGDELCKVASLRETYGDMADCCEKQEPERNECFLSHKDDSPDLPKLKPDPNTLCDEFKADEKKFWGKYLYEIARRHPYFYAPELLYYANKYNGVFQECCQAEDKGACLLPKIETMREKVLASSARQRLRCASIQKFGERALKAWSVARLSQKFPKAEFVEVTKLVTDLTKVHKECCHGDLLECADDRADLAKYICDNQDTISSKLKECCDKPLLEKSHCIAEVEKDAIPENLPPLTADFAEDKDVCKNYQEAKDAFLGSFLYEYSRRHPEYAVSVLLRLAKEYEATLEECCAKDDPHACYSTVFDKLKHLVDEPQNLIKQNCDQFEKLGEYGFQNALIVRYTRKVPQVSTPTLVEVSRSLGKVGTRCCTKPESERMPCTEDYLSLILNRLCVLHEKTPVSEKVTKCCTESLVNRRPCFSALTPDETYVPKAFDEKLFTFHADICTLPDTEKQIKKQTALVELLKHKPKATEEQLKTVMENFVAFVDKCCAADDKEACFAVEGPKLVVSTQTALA
# Sequence of Focal adhesion kinase 1 (Homo sapiens) (Q05397 whole entry, looked up): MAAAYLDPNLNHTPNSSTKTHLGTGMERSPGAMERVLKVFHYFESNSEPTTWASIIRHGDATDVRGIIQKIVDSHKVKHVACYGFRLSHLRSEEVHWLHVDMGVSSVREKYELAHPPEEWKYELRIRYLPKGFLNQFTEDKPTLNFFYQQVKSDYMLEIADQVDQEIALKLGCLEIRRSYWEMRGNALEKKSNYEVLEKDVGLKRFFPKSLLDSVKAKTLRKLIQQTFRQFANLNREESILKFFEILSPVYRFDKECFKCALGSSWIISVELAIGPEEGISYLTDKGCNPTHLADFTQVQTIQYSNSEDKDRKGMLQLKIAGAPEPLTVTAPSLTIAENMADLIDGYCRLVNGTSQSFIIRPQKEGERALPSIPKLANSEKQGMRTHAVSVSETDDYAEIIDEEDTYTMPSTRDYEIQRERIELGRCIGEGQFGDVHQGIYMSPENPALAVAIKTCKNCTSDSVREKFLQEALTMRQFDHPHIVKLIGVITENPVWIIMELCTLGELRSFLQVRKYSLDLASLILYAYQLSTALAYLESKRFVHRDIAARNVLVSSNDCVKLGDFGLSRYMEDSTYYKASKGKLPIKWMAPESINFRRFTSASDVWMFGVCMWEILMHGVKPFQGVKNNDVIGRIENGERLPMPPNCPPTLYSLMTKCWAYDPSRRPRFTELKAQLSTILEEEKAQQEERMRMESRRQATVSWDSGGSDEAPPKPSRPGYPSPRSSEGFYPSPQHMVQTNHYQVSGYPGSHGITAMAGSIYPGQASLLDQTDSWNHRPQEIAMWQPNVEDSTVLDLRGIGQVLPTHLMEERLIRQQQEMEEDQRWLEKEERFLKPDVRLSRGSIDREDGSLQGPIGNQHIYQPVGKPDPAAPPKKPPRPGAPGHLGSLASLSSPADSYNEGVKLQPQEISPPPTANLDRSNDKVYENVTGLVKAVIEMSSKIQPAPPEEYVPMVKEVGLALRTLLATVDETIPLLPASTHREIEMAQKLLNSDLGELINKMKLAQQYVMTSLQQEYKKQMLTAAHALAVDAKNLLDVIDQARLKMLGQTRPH
# Sequence of Concanavalin-A (Canavalia ensiformis) (P02866 whole entry, looked up): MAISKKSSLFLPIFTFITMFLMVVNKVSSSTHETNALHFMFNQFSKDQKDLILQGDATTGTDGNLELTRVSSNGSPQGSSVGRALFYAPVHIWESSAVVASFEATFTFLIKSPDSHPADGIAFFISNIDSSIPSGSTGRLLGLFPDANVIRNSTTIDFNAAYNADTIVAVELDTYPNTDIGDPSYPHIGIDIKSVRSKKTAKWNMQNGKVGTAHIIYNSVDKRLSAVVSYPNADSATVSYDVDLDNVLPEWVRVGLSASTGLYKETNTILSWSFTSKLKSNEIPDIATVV
SMILES,composite z-score (Albumin (Bos taurus)),composite Z-score [1],composite z-score [2],composite z-score [3],composite z-score [4],composite z-score [5],composite z-score [6],composite z-score (Sam68 (KHDRBS1)),composite z-score [7],composite z-score [8],composite z-score [9],composite z-score [10],composite z-score [11],composite z-score [12],composite z-score [13],composite z-score [14],z-score [15],composite z-score (Lefty1),composite z-score [16],z-score [17]
COC(=O)[C@@]1(Cc2ccccc2CN=[N+]=[N-])COC(c2ccc(OCCCO)cc2)=N1,0.426,0.978 (inactive),-0.425,-0.0959,0.0365,2.27,-0.365,0.424,-2.4,-1.38,-0.322,-0.493,-0.161,-2.41,-1.88,-1.18,-0.408,-1.65,0.0216,-1.88 (inactive)
C[N+](C)(C)CCCCCCNC(=O)[C@@H]1C[C@@H]2C(=O)N[C@@H](Cc3ccccc3)C(=O)N2[C@@H]1c1ccc(O)cc1,0.454,0.609 (inactive),0.325,-0.126,0.524,0.955,0.385,1.29,1.39,1.12,2.13,1.21,-0.371,0.533,1.43,1.65,-0.247,1.63,0.702,0.344 (inactive)
COCCOC(=O)N1C(=O)[C@@]2(c3cc(C#CC4(O)CCCCCC4)ccc31)[C@H](c1ccccc1OCCO)N1[C@H](c3ccccc3)[C@H](c3ccccc3)OC(=O)[C@H]1[C@@H]2C(=O)N1CCCCCCC1,0.187,0.961 (inactive),1.07,0.513,0.497,2.16,0.364,1.29,0.905,0.992,0.663,1.23,0.504,0.733,1.45,1.09,-0.768,1.37,1.29,0.144 (inactive)
C=CC[C@]1(C(=O)NCCCOC)N=C(c2ccc(OCCCO)cc2)O[C@H]1c1ccccc1,0.812,-0.397 (inactive),0.0522,-0.131,0.783,2.66,0.648,1.07,-1.08,0.335,1.19,1.21,0.0442,-0.922,1.29,-0.9,0.266,-0.689,0.566,0.436 (inactive)
[N-]=[N+]=NCc1ccccc1C[C@]1(C(=O)N2CCCCC2)N=C(c2ccc(OCCCO)cc2)O[C@H]1c1ccccc1,-0.0604,0.397 (inactive),0.23,-0.0323,0.564,1.22,-0.0174,0.979,-1.02,0.717,0.582,1.1,0.425,0.714,0.351,0.182,1.17,-0.599,0.762,0.09 (inactive)
C=C(/C(=C/C[C@H](OC(=O)c1ccncc1)c1ccccc1OCCO)c1cc(C(=O)OC)ccc1OC)C(C)C,0.407,-0.104 (inactive),-0.0288,-0.102,0.453,0.537,-0.0576,1.06,0.33,0.737,0.32,1.08,-0.145,0.314,1.07,1.39,-0.032,0.67,0.351,-0.538 (inactive)
C=CCNC(=O)[C@@H]1[C@H]2C(=O)O[C@H](c3ccccc3)[C@H](c3ccccc3)N2[C@H](c2ccccc2OCCO)[C@@]12C(=O)N(C(=O)OCCOC)c1ccc(C#CCCO)cc12,0.538,-0.0086 (inactive),0.0807,-0.112,0.64,0.797,0.77,1.29,0.0117,0.953,1.91,1.21,0.988,0.414,0.881,1.29,-0.549,0.711,0.971,-0.0405 (inactive)
O=C1OCCC=C[C@H]2OC34C=CCN(c5ccc(Cl)cc5)C(=O)[C@H]3N(CCO)C(=O)[C@@H]4C12 (stereo not given in full),0.597,0.359 (inactive),-0.406,-0.189,0.859,-0.387,-0.419,-0.914,-0.291,-0.648,-0.656,-0.574,-0.732,-0.262,-0.367,-1.14,-0.0109,-0.837,-0.524,-0.381 (inactive)
CCOC(=O)C1=CC[C@@H](c2ccc(F)cc2)N(S(=O)(=O)c2ccc(C)cc2)[C@H]1c1ccc([N+](=O)[O-])cc1,0.854,0.348 (inactive),0.137,-0.14,0.223,2,-0.0775,1.2,-0.493,1.09,0.353,1.19,0.866,0.954,0.283,-0.218,1.83,0.242,0.742,2.28 (inactive)
CC(C)CNC(=O)[C@@H]1c2ccccc2C(=O)N(Cc2ccccc2Cl)[C@H]1c1ccc(CO)cc1,-0.261,0.191 (inactive),-0.212,-0.0404,0.687,1.57,0.397,-0.537,-0.686,-1.68,1.48,0.844,0.401,-1.73,-0.158,0.223,0.572,-0.785,-0.215,0.686 (inactive)
